Screens from PubChem BioAssay.
In the library only some 6.4% were active in any assay of this set; here they are far more common.
Gal4-VP16 FLuc – Gal4-VP16 reporter inhibition counter-screen. Drosophila S2 Gal4-VP16 UAS-luciferase, luminescence, 20 h. Potency, µM (top dose mostly 53.6 µM), for the others: top-dose activity, negative = inhibition, most hits filed as inhibitors. 3.5% of 310,000 active. AID 2546;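 further: Gal4-VP16 expression switched on by copper sulfate through the metallothionein promoter; nearly all actives have a fitted effect of over 50% in size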
RORg inh – inhibitors of mouse ROR gamma transcriptional activity; Drosophila S2 Gal4-RORgamma UAS-luciferase reporter, 20 h; Potency, µM (highest dose often 53.6 µM), inactives show at the top dose activity change, negative = inhibition, most hits filed as inhibitors; 5.4% of 310,000 active; further: nearly all actives have a fitted effect of over 60% in size
Target sequence (P51450 whole entry, looked up, the tested form may be a part): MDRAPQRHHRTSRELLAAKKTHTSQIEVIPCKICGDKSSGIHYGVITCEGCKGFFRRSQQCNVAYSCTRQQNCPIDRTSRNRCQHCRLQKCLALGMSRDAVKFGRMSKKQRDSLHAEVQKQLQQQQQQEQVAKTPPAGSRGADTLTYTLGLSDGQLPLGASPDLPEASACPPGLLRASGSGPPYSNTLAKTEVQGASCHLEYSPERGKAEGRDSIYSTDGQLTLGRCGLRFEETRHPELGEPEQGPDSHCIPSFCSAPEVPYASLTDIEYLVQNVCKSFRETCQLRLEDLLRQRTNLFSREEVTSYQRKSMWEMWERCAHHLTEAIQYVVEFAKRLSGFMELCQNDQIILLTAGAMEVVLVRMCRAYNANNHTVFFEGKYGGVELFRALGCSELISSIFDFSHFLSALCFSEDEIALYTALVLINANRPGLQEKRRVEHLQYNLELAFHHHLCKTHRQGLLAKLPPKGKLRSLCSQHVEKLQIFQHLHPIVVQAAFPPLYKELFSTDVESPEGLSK
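Compounds are pin-transferred onto Drosophila Schneider cells expressing a copper-inducible Gal4–ROR gamma transactivation domain fusion. After 1 hr, copper sulfate is added to 700 uM final; luciferase is read 20 hr later.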
Luc counter – Kinase-Glo luciferase inhibition (counter-screen); Q27757; Kinase-Glo luciferase, ATP luminescence, 8 min; Potency, µM (series often up to 38.3 µM), inactives show at the highest dose activity change, negative = inhibition, most hits filed as inhibitors; 0.28% of 200,000 active; AID 1379; further: nearly all actives have a fitted effect of over 60% in size
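Substrate mix (final 50 mM imidazole pH 7.2, 50 mM KCl, 7 mM MgCl2, 10 uM ATP, 0.01% Tween 20, 0.05% BSA) plus pin-tool compound, then Kinase-Glo detection mix; 8 min ambient, luminescence read.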
An asterisk follows results filed as active; u = inconclusive; x = no result shown; [ ] = another dose, or the depositor's remark. The call rests on the fitted dose curve; in most records, active means well fitted curve in the direction sought with a large enough effect; inconclusive means small, poorly fitted or top-dose-only effect, or another doubt; inactive means no such curve, though single readings can be large; an effect the other way counts as inactive or inconclusive. On the % scale 0 is the no-effect control and ±100 the full control effect; potency means the concentration at half of the fitted maximal effect.

SMILES	Gal4-VP16 FLuc	RORg inh	Luc counter
CCC(=O)Nc1ccc(Cl)c(NC(=S)NC(=O)c2ccco2)c1	u	36%	0%
O=C(Cc1cnc2ncnn2c1)N1CCc2c([nH]c3ccccc23)C1c1ccccn1 (stereo not drawn)	-9%	-13%	1%
COC(=O)c1ccc(COc2cccc3c2OC(C)(C)C3)cc1	3%	u	x
C[C@@H](NC(=O)c1nc[nH]c1C(=O)N[C@@H](Cc1ccccc1)C(=O)OC(C)(C)C)c1ccccc1	7.1µM*	4µM*	x
CC#CCOC(=O)C1=CCCN(C)C1	0%	15%	0%
CCNC(=S)NS(=O)(=O)c1ccc(CC)cc1	u	13µM*	1%
Cc1cc(O)c(C(C)C)cc1C1(c2cc(C(C)C)c(O)cc2C)OC(=O)c2ccccc21	13µM*	u	-2%[7.66 µM]
CC(Sc1nncn1C)C(=O)Nc1nnc(-c2ccccc2)s1 (stereo not drawn)	-6%	u	1%
O=CN/C=C/c1cc(F)cc(F)c1F	-3%	4%	0%
Cn1c(=O)[nH]c(=O)c2c1nc([N+](=O)[O-])n2Cc1ccccc1	5.6µM*	4µM*	x
Cc1nn(-c2ccccc2)c(Cl)c1/C=N/NC(=O)c1ccccc1F	8%	-9%	x
COC(=O)c1cc(OC)c(=O)c2c(OC)c(OC)ccc2c1	25%	4%	-1%
CCN(CC(=O)Nc1ccccc1C(F)(F)F)C(=O)Cc1ccccc1	-6%	31%	x
COc1ccc(Cl)cc1NC(=O)CN1C(=O)CC(C)S(=O)(=O)c2ccccc21 (stereo not drawn)	5%	1%	-4%
CCOc1ccccc1NC(=O)Nc1ccccn1	-12%	4%	x
CCC(C)(C)c1ccc(OCCCC[n+]2cccc(C)c2)c(C(C)(C)CC)c1	13µM*	u	3%
O=C(NNC1=NS(=O)(=O)c2ccccc21)c1ccccc1	u	13µM*	x
Cc1nc2ccccc2nc1OCc1ccc([N+](=O)[O-])cc1	-2%	12%	1%
O=C(Nc1ccc(F)cc1)c1cccnc1Oc1ccccc1	2%	23%	x
CC(C)CC(=O)/C=C/n1c(=S)oc2ccccc21	11µM*	-96%	-3%
CC1(C)CC2CC(C)(CN2S(=O)(=O)c2ccc(C(=O)Nc3ccc(Cl)c(S(=O)(=O)N4CCOCC4)c3)cc2)C1 (stereo not drawn)	13µM*	u	-2%
CC(=O)OCC(NC(=O)C(C)NC(=O)OC(C)(C)C)C1OC(n2cc(F)c(=O)[nH]c2=O)C(OC(C)=O)C1OC(C)=O (stereo not drawn)	-6%	-11%	x
COC(=O)c1cc(S(=O)(=O)NC2CCCCC2)cn1C	3%	0%	x
OC[C@H]1O[C@@H](n2cnc3cncnc32)[C@H](O)[C@@H]1O	3.2µM*	7.1µM*	1%
Cc1cccc(NC(=O)c2ccc([N+](=O)[O-])cc2Cl)n1	5%	0%[10 µM]	1%
SMILES	Gal4-VP16 FLuc	RORg inh	Luc counter
O=C(NC(=S)N1CCCC1)c1ccccc1Cl	2%	-7%	x
COCCn1c(SCc2ccc(OC)c(F)c2)nnc1-c1ccncc1	-11%	3%	x
CC(C)(C)n1cn[nH]c1=S	-13%	11µM*	x
Cc1ccc(N=Nc2cc(C)ccc2O)c(C)c1	-4%	-20%	x
Cc1cc(C)cc(NC(=S)NN)c1	u	7.9µM*	2%
COc1cc(OC)cc(C(=O)N2CCN(C(=O)c3cccs3)CC2)c1	-4%	0%	x
COC(=O)CS(=O)(=O)c1ccc(C)cc1	5%[10 µM]	-2%	0%
O=C(N/N=C/c1ccc(-c2cccc([N+](=O)[O-])c2)o1)c1cccs1	u	10µM*	6%
CCCCN(CC)C(=O)c1ccc(Cl)c(Cl)c1	6%	19%	0%
C/C(=N\NC(=O)C(N)=O)c1cccc([N+](=O)[O-])c1	-4%	0%	0%
CCc1nnc(NC2=NCCC2)s1	18µM*	-24%	-2%
Clc1ccc(OCCSCc2nc3ccccc3[nH]2)cc1	5µM*	5µM*	9%
S=C(Nc1cc(Cl)cc(Cl)c1)N1CCN(c2ccccn2)CC1	-22%	11µM*	x
O=C(/C=C/c1ccco1)N1CCc2ccccc21	-28%	u	10µM*
CCN(CC)S(=O)(=O)c1ccc(C(=O)NC(C)(C)C)cc1	18%	-25%	1%
CN(C)C(=O)c1ccc2c(c1[N+](=O)[O-])C(=O)c1ccccc1C2=O	3.5µM*	2.2µM*	1%
Cc1cc(C)nc(N/N=C/c2cc(Br)ccc2O)n1	18µM*	3.2µM*	x
COc1ccc2nc(NC(=O)CN3C(=O)NC4(CCCCC4)C3=O)sc2c1	-11%	u	x
Cc1cccc(-n2ncc3c(NC(C)C)ncnc32)c1	u	u	-3%
CCN1CCN(S(=O)(=O)c2ccc(Oc3ccccc3OC)cc2)CC1	-4%	u	1%
O=C(NCCc1ccccc1)c1noc2c1CCc1ccccc1-2	-13%	2%	-2%
Nc1cc(=O)[nH]c2nnc(SCC(=O)Nc3cccc4ccccc34)n12	-3%	-9%	x
CS(=O)(=O)N(CC(=O)Nc1ccc(S(=O)(=O)N2CCOCC2)cc1)c1cccc(F)c1	5%	25%	-1%
Cc1ccc(CNC(=O)CS(=O)(=O)Cc2nc(-c3ccc(C)cc3)oc2C)cc1	-3%	-21%	x
COc1cccc(OCC(=O)O/N=C(\N)c2ccc(OC)c(OC)c2)c1	-3%	23%	-2%
SMILES	Gal4-VP16 FLuc	RORg inh	Luc counter
CCOc1ccc(OCc2ccc(C(=O)O)o2)cc1	15%[0.365 µM]	10µM*	-1%
O=C(CCc1ccc(Oc2cc([N+](=O)[O-])cc([N+](=O)[O-])c2)cc1)Nc1cccc(Cl)c1	-10%	u	-3%
Cc1cc(S(=O)(=O)NCc2ccccc2)ccc1OCC(=O)Nc1cccc([N+](=O)[O-])c1	11µM*	34%	5%
CC(O)C(NC=C1C(=O)OC(C)(C)OC1=O)C(=O)O (stereo not drawn)	-11%	-7%	x
CCC(NC(=S)NCc1ccc(F)cc1)c1ccccc1 (stereo not drawn)	3.2µM*	3.5µM*	x
Cc1ccc(SCC(Cc2ccccc2)N2CCN(C)CCC2=O)cc1 (stereo not drawn)	-10%	3%	x
O=C(O)c1cccc2cccnc12	-12%	-15%	1%
CC(C)Cc1nnc(NC(=O)CCC(=O)N2CCN(c3ccc(F)cc3)CC2)s1	-2%	45%	x
Cc1cc(C)n2nc(-c3ccccc3)cc2n1	-1%	-26%	-12%
CCC(C)c1cc([N+](=O)[O-])cc([N+](=O)[O-])c1OC(C)=O (stereo not drawn)	1%	-11%	x
O=C(c1c(F)cccc1F)N1CCCC(c2nc(-c3cccs3)no2)C1 (stereo not drawn)	27%	8%	x
CCOCC	-7%	-5%	x
COC(=O)N/N=C\c1c(C)[nH]n(-c2ccccc2)c1=O	u	11µM*	-4%
CCOc1ccccc1C(=O)NC(C(=O)Nc1cccc(S(N)(=O)=O)c1)C(C)C (stereo not drawn)	-2%[10 µM]	16%	-1%
C1=C(CN2CCOCC2)COc2c1cccc2OC[C@@H]1CNCCO1	-7%	-11%	3%
Cc1onc(-c2c(Cl)cccc2Cl)c1C(=O)N/N=C(\N)COc1ccc(Cl)cc1	0.5µM*	0.45µM*	6%
COc1cc(CCCN2C(=S)NC[C@@H]2c2ccccc2)cc(OC)c1OC	u	10µM*	x
Cc1nn2c(nc(N3CCCCC3)c3ccccc32)c1C=O	-21%	u	3%
